Measurements: PubChem BioAssay (NCI)
Compounds without any hit were thinned out: in the full panel of roughly 83,000, 20% have a hit.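 Method: cells in 96-well plates; compound added at one concentration; 48 h incubation; percent growth measured; values under 10 scored active.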 Values without a mark were called inactive. Activity calls are given as the source filed them.

What was measured:
Assay in all cases: NCI-60 one-dose screen, 48 h (100 = growth as untreated, 0 = no growth, -100 = all killed)
Settings in all cases: 10 µM unless noted
NCI-H23 lung = system: NCI-H23 lung
NCI-H226 lung = system: NCI-H226 lung
NCI-H322M lung = system: NCI-H322M lung
HOP-62 NSCLC = system: HOP-62 NSCLC
NCI-H460 lung = system: NCI-H460 lung
HOP-92 NSCLC = system: HOP-92 NSCLC
NCI-H522 lung = system: NCI-H522 lung
A549/ATCC NSCLC = system: A549/ATCC NSCLC
786-0 renal = system: 786-0 renal
COLO 205 colon = system: COLO 205 colon

SMILES	growth (NCI-H23 lung)	growth (NCI-H226 lung)	growth (NCI-H322M lung)	growth (HOP-62 NSCLC)	growth (NCI-H460 lung)	growth (HOP-92 NSCLC)	growth (NCI-H522 lung)	growth (A549/ATCC NSCLC)	growth (786-0 renal)	growth (COLO 205 colon)
COc1ccc(C(=O)Cn2cnc3c(Nc4cc(C(=O)Nc5ccc(N6CCN(CCO)CC6)cc5)ccc4C)ncnc32)cc1	98.2%	96.9%	101%	97.3%	108%	121%	87.8%	108%	98.5%	104%
CC(/C=C/C=C(\C)[C@H](O)[C@H](C)C(=O)O[C@H]1C[C@H](C)C=C2C=C[C@@]3(C)O[C@@H](O)CC(=O)[C@]3(C)[C@H]21)=C\C=C\C(=O)O	-6.25% (active)	-3.28% (active)	4.63% (active)	-3.68% (active)	2.9% (active)	-14.2% (active)	-11.8% (active)	3.63% (active)	1.96% (active)	-55.9% (active)
O=[N+]([O-])c1ccc(NS(=O)(=O)c2cc(Cl)ccc2Cl)c2ccccc12	32.5%	65.7%	68.4%	65.7%	46.6%	8.11% (active)	10.1%	89.5%	62.9%	73.6%
O=C(Nc1ccc(-n2ccc3c(NC(=O)c4ccccc4)ncnc32)cc1)c1cccc(C(F)(F)F)c1	80.6%	70.8%	62.9%	71.5%	10.2%	81.2%	45.4%	32.7%	56.2%	51.9%
COc1ccc(/C=C2/C(=O)Nc3cc(Cl)c(-c4csc(N)n4)cc32)cc1	58%	69.2%	68.3%	50.1%	42.7%	43.1%	21.6%	48.5%	62.3%	33.7%
O=C(C[n+]1cccc(Br)c1)c1ccc2c(c1)CCCC2	92%	93.2%	101%	89%	105%	70.5%	80.5%	95.9%	88.3%	91.4%
c1ccc(OCC[P+](c2ccccc2)(c2ccccc2)c2ccccc2)cc1	7.98% (active)	38.5%	59.4%	26.8%	17.1%	-5.38% (active)	-9.67% (active)	30.9%	53.2%	2.02% (active)
Cc1cc(C)c(O)c(C(=O)CC(Br)C(=O)O)c1 (stereo not given)	96.4%	106%	101%	106%	108%	88.1%	81.7%	99.3%	86.2%	116%
O=C(NCCNc1nccc(-c2c(-c3cccc(O)c3)nc3sccn23)n1)c1ccc(N2CCOCC2)c(C(F)(F)F)c1	85.4%	69.5%	102%	96.7%	66.9%	38.9%	74.4%	64.1%	60.1%	43.4%
CC(C(C(=O)N1CCCCC1)N1CCCCC1)N1CCCCC1 (stereo not given)	107%	109%	119%	96.7%	114%	112%	93.1%	94%	108%	118%
CCc1c(C)c2cc3nc(NCc4ccccc4)oc3c(C)c2oc1=O	69.7%	88.1%	70.2%	73.7%	60.3%	78.1%	45.5%	78.6%	44.4%	114%
COc1ccc2c(-c3ccc(F)cc3)c(C#N)c(=NC(C)=O)oc2c1	53.8%	89.6%	58.2%	62.8%	23.3%	70.6%	5.83% (active)	53.4%	33.4%	106%
COc1ccc(-n2c(-c3ccc(NC(=O)CCCl)cc3)nnc2-c2cc(OC)c(OC)c(OC)c2)cc1	54.8%	68.8%	59.4%	54.8%	7.54% (active)	46.1%	43.8%	30.2%	75.4%	8.54% (active)
O=C1COc2ccccc2C(=O)N1CCCCNc1ccccc1	98.9%	91.7%	99.5%	73.5%	98.7%	64.8%	68.9%	64.9%	70.8%	101%
COc1cc(-c2nc(SCC(=O)Nc3ccc(C(C)=O)cc3)[nH]c(=O)c2C#N)cc(OC)c1OC	38.4%	58.5%	45.3%	20.7%	5.79% (active)	10.3%	-14.5% (active)	19.8%	35.5%	-16.2% (active)
CCN(CC)CCNc1ccc([N+](=O)[O-])c2sc3cc(Cl)ccc3c(=O)c12	63.5%	84.9%	53.9%	57.7%	-17.8% (active)	47.5%	49.4%	52.9%	-80.3% (active)	60.1%
NC(CSC(c1ccccc1)(c1ccccc1)c1ccc(F)cc1)C(=O)O (stereo not given)	14.4%	61.8%	28.7%	-28.7% (active)	2.02% (active)	-24.3% (active)	-59.1% (active)	11.7%	-50.8% (active)	5.57% (active)
Fc1ccc(/C=N/n2c(-c3cc(Cl)cc(Cl)c3Cl)nn(CNc3ccc(Cl)nn3)c2=S)cc1	86.3%	97.1%	94.9%	82.4%	112%	49.5%	82.8%	99.3%	85.5%	100%
COc1ccc(-c2c(NC(=O)Nc3ccc(Cl)c(C(F)(F)F)c3)cnn2-c2ccc(S(N)(=O)=O)cc2)cc1	42.6%	75.8%	51%	53.5%	9.7% (active)	0.848% (active)	43.7%	39.2%	31.6%	34.7%
COc1ccc(/C=C/C(=O)/C=C(/C=C/c2ccc(OC)c(OC)c2OC)OB(F)F)c(OC)c1OC	37.3%	75.6%	91.8%	70.4%	43.6%	79.5%	16.3%	55.7%	14.1%	7.86% (active)
CN(C)c1ncc(C#Cc2c(F)cccc2F)c2ccccc12	89.9%	89.4%	88.5%	88.1%	84%	40.4%	70.7%	86.5%	105%	98.7%
O=c1cc(Cl)[nH]c(=O)[nH]1	98.9%	97.5%	98.9%	83.2%	108%	98.2%	67.7%	79.5%	101%	97.5%
CCCCOc1c(N)cccc1C(=O)OCCN(CC)CC	97.1%	99.8%	80.7%	104%	105%	95.7%	76.5%	97.4%	102%	109%
Clc1ccc(OCc2nc(-c3ccccc3)n[nH]2)c(Cl)c1	97.6%	89.9%	101%	86.8%	99.3%	90.8%	92%	97.1%	108%	90.5%
Cc1cc(NC(=O)c2cccc(C(F)(F)F)c2)ccc1-n1ccc2c(NC(=O)c3ccccc3)nccc21	94.6%	112%	77.4%	87.4%	116%	123%	85.6%	86.8%	102%	113%
O=C(O)c1ccc(-n2cc(/C=N/Nc3ccccc3F)c(-c3ccc(O)cc3)n2)cc1	92.3%	95.3%	79.1%	91.7%	101%	95.6%	48.3%	86.8%	84%	95.9%
CC(=O)n1cc(/C=C2\N=C(c3ccc(Cl)cc3)N(c3ccc(S(=O)(=O)Nc4nccs4)cc3)C2=O)c2ccccc21	89%	94.7%	85.8%	97.6%	82.1%	95.9%	60%	91%	88.6%	115%
